# Measured values from PubChem BioAssay (EPA / NIEHS).
# Where “and” joins values, the source holds several entries; their conditions need not be identical. Identical values can stand only once. Where a structure was tested more than once in an assay, its records may differ in their call. Calls of active or inactive are those of the source. The calls were made as follows: active = hit-call score of the fitted dose curve at least 0.9, where 1 is the maximum; inactive = score below 0.9.
# Read-out: Matrix Metallopeptidase 9 (MMP9), MMP9 (gene 4318)
# Experiment: BSK_BE3C_MMP9: BioMAP Diversity Plus: BE3C Assay for Matrix Metallopeptidase 9 (MMP9) Biomarker Activity (AID 2284283)
# Conditions: primary human bronchial epithelial cells
# Procedure: BSK_BE3C is a cell-based, multiplexed-readout assay that uses bronchial epithelial cell, a human lung primary cell, with measurements taken at 24 hours after chemical dosing in a 96-well plate.BSK_BE3C_MMP9 is an assay component measured in the BSK_BE3C assay. It measures MMP-9 antibody related to regulation of gene expression using ELISA technology.Data from the assay component BSK_BE3C_MMP9 was analyzed at the endpoint, BSK_BE3C_MMP9, in the positive analysis fitting direction relative to DMSO as the negative control and baseline of activity. Using a type of binding reporter, gain or loss-of-signal activity can be used to understand protein changes. To generalize the intended target to other relatable targets, this assay endpoint is annotated to the 'protease' intended target family, where the subfamily is 'matrix metalloproteinase'.
# The levels of cell surface (or secreted, indicated by the prefix "s") biomarker endpoints were measured by ELISA. Overt cytotoxicity to cells in confluent adherent cultures (all systems other than the BT system) was assessed by measuring total protein levels using sulforhodamine B (SRB) staining in parallel cultures at the time of biomarker measurements, indicated as SRB endpoints. For proliferation assays for adherent cell types, individual cell types are cultured at sub-confluence and relative cell numbers quantified by SRB staining at time points optimized for each system (48 h: 3C and CASM3C systems; 72 h: BT and HDF3CGF systems; 96 h: SAg system). SRB was performed by staining cells with 0.1% SRB after fixation with 10% TCA and reading wells at 560 nm.Viability and proliferation of PBMC (T cells) was quantified by Alamar Blue reduction for the SAg and BT systems. For PBMC viability (referred to as PBMC Cytotoxicity within the assay endpoint names), cells were plated (75,000/well in a 96-well plate) and then chemical samples added for 1 h before addition of activators, SEB and TSST-1 (20 ng/mL final concentration each). Cells were incubated for 90 h. Then, Alamar Blue (20 uL/well) (Invitrogen, Cat DAL1100) was added for 6 h, and the plates were read with a fluorescence microplate reader at 546/580 nm (excitation/emission). For PBMC proliferation, cells were plated and activated as above but incubated for only 16 h prior to addition of Alamar Blue. Plates were read after 6 h.
SMILES,outcome,AC50
CC(C)C1OCCN1CCOC(=O)NCCCCCCNC(=O)OCCN1CCOC1C(C)C (centres undefined),inactive,
COc1ccc(C(=O)c2ccccc2O)c(O)c1,,10.2 µM (active) and 17.3 µM (active)
Cc1c(C(N)=O)cc([N+](=O)[O-])cc1[N+](=O)[O-],inactive,15.4 µM (active)
O=[N+]([O-])c1cc(S(=O)(=O)Nc2ccccc2)ccc1Nc1ccccc1,,33.4 µM (active) and 20 µM (active)
OC(C(F)(F)F)(C(F)(F)F)C(O)(C(F)(F)F)C(F)(F)F,,30 µM (active)
CCCCC(CC)COC(=O)C=Cc1ccc(OC)cc1 (centres undefined),inactive,
COc1cc(CNC(=O)CCCC/C=C/C(C)C)ccc1O,inactive,
CC[N+](CC)(CC(=O)Nc1c(C)cccc1C)Cc1ccccc1 (tested in a mixture with another compound),inactive,
COc1ccccc1Oc1c(NS(=O)(=O)c2ccc(C(C)(C)C)cc2)nc(-c2ncccn2)nc1OCCO,inactive,
CN(C)Cc1cc(C(C)(C)C)c(O)c(C(C)(C)C)c1,inactive,10.7 µM (active)
C1CN(CCOCCN2CCOCC2)CCO1,inactive,
CCC[Si](OC(C)=O)(OC(C)=O)OC(C)=O,inactive,
